Our source for the Potency and outcome values is PubChem BioAssay (NCATS).

Structures are written as SMILES. Inconclusive results are not listed. The source made the active and inactive calls. Unless noted, calls come from the whole dose curve; as a rule, active = well fitted curve in the direction sought with a large enough effect; inconclusive = small, poorly fitted or top-dose-only effect, or another doubt; inactive = no such curve, though single readings can be large; an effect the other way counts as inactive or inconclusive.

Assay [1] can be described thus: Quantitative high throughput screen for delayed death inhibitors of the malarial parasite plastid, 96 hour incubation (AID 488745). Note: nearly all actives have a fitted effect of over 70% in size. Note: potency is the fitted concentration of half-maximal effect. An outline of the steps: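 Readout is firefly luciferase luminescence from an integrated reporter in P. falciparum; lower signal marks inhibited growth. Cultures at 2% hematocrit and 0.1% parasitemia were treated with compound across two generations (96 h, 37 C, 5% CO2).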

The nature of assay [2]: Quantitative high throughput screen for delayed death inhibitors of the malarial parasite plastid, 48 hour incubation (AID 488752). Note: nearly all actives have a fitted effect of over 65% in size. Note: potency is the fitted concentration of half-maximal effect. An outline of the steps:
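First, compound was pinned into RPMI 1640 medium containing 0.5% Albumax. Next, reporter-parasite-infected erythrocytes were added to 2% hematocrit and 0.1% parasitemia. After 48 h at 37 C under 5% CO2, luciferase detection reagent was added and luminescence read.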

The target of assay [3] is Thioredoxin reductase 1, cytoplasmic (Rattus norvegicus) (UniProt O89049). Kind of assay: qHTS Assay for Inhibitors of Mammalian Selenoprotein Thioredoxin Reductase 1 (TrxR1) (AID 488773). Note: nearly all actives have a fitted effect of over 40% in size. Note: potency is the fitted concentration of half-maximal effect. The conditions noted are these: Potency: inhibition. An outline of the steps: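 Inhibition is scored from the loss of NADPH fluorescence between first and last reads of an 8-min kinetic run. Selenite (400 uM) was the substrate, added after 15 min compound preincubation at room temperature.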
Sequence of Thioredoxin reductase 1, cytoplasmic (Rattus norvegicus) (O89049 whole entry, looked up): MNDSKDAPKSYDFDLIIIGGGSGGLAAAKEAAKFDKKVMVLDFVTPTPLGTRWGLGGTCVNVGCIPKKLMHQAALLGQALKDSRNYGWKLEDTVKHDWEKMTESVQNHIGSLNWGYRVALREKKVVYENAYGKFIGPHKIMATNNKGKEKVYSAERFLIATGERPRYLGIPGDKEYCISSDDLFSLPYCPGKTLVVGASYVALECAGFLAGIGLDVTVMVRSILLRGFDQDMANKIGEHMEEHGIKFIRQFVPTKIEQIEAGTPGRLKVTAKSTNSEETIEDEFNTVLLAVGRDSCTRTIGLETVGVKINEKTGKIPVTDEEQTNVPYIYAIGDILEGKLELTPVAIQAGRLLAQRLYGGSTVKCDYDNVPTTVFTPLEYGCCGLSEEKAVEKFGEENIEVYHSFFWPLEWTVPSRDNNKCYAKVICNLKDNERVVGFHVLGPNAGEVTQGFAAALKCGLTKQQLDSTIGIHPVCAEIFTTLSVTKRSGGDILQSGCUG
On the technique in general: qHTS replaces the single test concentration by a dilution series.

For assay [4], the target named is Ubiquitin carboxyl-terminal hydrolase 2 (Homo sapiens) (UniProt O75604). Kind of assay: qHTS Validation Assay for Inhibitors of Ubiquitin-specific Protease USP2a Using CHOP2 as the Reporter (AID 463106). The text has this: NIH Molecular Libraries Screening Centers Network [MLSCN]
Sequence of Ubiquitin carboxyl-terminal hydrolase 2 (Homo sapiens) (O75604 whole entry, looked up): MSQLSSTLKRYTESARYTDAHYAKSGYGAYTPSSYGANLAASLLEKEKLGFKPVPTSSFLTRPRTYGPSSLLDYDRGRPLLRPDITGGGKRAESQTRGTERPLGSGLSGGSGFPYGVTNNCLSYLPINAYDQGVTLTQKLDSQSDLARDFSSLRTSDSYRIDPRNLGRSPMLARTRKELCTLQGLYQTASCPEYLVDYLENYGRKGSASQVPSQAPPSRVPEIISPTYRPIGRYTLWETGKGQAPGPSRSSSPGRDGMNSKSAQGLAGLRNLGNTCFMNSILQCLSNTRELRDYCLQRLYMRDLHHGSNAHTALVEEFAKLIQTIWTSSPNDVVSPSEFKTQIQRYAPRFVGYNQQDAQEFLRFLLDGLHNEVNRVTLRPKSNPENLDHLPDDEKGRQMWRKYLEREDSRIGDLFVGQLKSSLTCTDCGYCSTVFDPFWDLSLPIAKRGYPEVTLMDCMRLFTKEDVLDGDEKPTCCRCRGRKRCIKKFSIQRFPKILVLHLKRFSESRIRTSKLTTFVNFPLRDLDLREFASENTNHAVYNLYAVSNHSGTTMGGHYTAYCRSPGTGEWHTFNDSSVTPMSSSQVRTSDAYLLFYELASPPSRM
NIH Chemical Genomics Center [NCGC]
PI Name: Nicholson, Ben. Progenra Inc, Malvern, PA
Homeostasis of cellular proteins is maintained through a combination of synthesis and degradation. The pathway that accounts for the majority of protein degradation is the ubiquitin-proteasomal pathway. Ubiquitin (Ub) is highly conserved in all cells and the generation of a multi-Ub chain typically targets proteins for degradation by the proteasome. However, ubiquitination is highly reversible and dynamic. Deubiquitination, the reverse process, is catalyzed through the action of enzymes referred to as isopeptidases or deubiquitinating enzymes (DUBs). This group of enzymes is collectively responsible for maintaining adequate pools of free ubiquitin and regulating the ubiquitination status of cellular proteins. The class of DUBs referred to as the ubiquitin-specific proteases (USP) family functions endoproteolytically to cleave Ub chains from a wide range of protein substrates. USP2a deubiquitinates fatty acid synthase (FASN) which has recently been identified as an emerging oncology target. To identify inhibitors of USP2a a cell-free assay was employed.
The reporter enzyme chosen is an enterokinase called CHOP2, which is activated when the Ub is cleaved by USP2. The free and now activated reporter can subsequently act on its reporter substrate. […] The assay was developed by Progenra, Inc. and has been licensed for sale by LifeSensors, Inc. as Ub-CHOP2-Reporter-Kit (#PR1101).
NCGC Assay Protocol Summary:
The assay buffer, prepared fresh at the day of the assay, contains 20mM Tris-HCl pH 8.0, 2mM CaCl2, 2mM beta-Mercaptoethanol, 0.05% CHAPS. 3ul of 20nM (10nM final) USP2 core, which is stored on ice, is dispensed into a medium-binding black solid Kalypsys 1,536 well plate using the Kalypsys dispenser. The assay plate is then pinned with 23nL compound with the Kalypsys pintool in columns 5-48. The controls are pinned as follows: column 1 two-fold dilutions of 2M NEM in duplicate; column 2 2M NEM (final concentration 38.2mM); column 3&4 DMSO. The assay plate is incubated at RT for 30min. […] Plates were read after 60min RT incubation on a ViewLux (Perkin Elmer) plate reader using the following wavelengths Ex 485nm /Em 531nm.
Data were normalized to the to AC100 inhibition (NEM). Concentration-response curves were fitted to the normalized data and the concentration-response curves were then classified based on curve quality (r2), response magnitude and degree of measured activity. The time zero reading was used to flag fluorescence artifacts. […]

In assay [5] the target is DNA polymerase III PolC-type (Bacillus subtilis (strain 168)) (UniProt P13267). The experiment in a line: qHTS Validation Assay for the Inhibitors of DNA Replication in Gram-Positive Bacteria (AID 485295).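 Note: reconstituted holoenzyme with PolC plus beta clamp SSB and primase; PicoGreen fluorescence of double-stranded DNA made on primed circular M13 template; series mostly up to about 57 µM.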 An outline of the steps:
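Primed replication of single-stranded M13Gori by a four-protein B. subtilis holoenzyme is measured at room temperature. Double-stranded product is quantified by PicoGreen fluorescence after an EDTA stop; inhibition is scaled between DMSO and EDTA controls.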

The target in assay [6] is Tumor susceptibility gene 101 protein (Homo sapiens) (UniProt Q99816). The experiment in a line: qHTS Validation Assay for Iinhibitors of HIV-1 Budding by Blocking the Interaction of PTAP/TSG101 (AID 485342; calls by dose curve). The essentials: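 Fluorescence anisotropy measured PTAP-Tsg101 interaction. Final concentrations were 10 uM protein domain and 50 nM labeled peptide, equilibrated 20 min at room temperature.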
Sequence of Tumor susceptibility gene 101 protein (Homo sapiens) (Q99816 whole entry, looked up, the tested form may be a part): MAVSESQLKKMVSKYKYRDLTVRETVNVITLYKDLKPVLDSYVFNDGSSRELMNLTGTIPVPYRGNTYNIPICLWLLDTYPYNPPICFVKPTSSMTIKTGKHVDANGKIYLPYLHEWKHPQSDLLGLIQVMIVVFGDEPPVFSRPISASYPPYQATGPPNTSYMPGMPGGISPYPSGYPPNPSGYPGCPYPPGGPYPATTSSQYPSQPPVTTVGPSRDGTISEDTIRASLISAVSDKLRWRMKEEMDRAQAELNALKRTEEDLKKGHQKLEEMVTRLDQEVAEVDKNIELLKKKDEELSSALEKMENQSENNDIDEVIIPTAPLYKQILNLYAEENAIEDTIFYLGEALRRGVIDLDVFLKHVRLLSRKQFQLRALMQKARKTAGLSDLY

The nature of assay [7]: qHTS Validation Assay to Find Inhibitors of Chronic Active B-Cell Receptor Signaling (AID 485345; active = well fitted curve in the direction sought with a large enough effect in the main read-out, with a control signal flat, not every such curve was filed as active). An outline of the steps:
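Read-out: ratio of filter-corrected green (IkappaBalpha fusion) to red (native) luciferase signal in doxycycline-induced TMD8 cells after 4 h at 37C. Titration spanned 46 uM–3 nM; Data were normalised to basal cells and 10 uM MG-132 wells.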

The target of assay [8] is Beta-2 adrenergic receptor (Homo sapiens) (UniProt P07550). The experiment in a line: qHTS validation assay of beta-arrestin-biased ligands of beta2-adrenergic receptor (AID 485366). An outline of the steps:
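qHTS, Tango cells, 1500 cells/well, DMEM + 1% FBS. Cpd 18 hr at 37 degrees C. Luciferin/ATP/CoA detection mix, 15 min RT, luminescence read. %Activity from corrected signal; CRC fit, curve class.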

Assay [9] deals with ATP-dependent 6-phosphofructokinase (Trypanosoma brucei brucei) (UniProt O15648). The experiment in a line: qHTS Validation Assay to Find Inhibitors of T. brucei phosphofructokinase (AID 485368). The note with it: outcome: dose series up to 57.5 µM. The essentials: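 Luminescent ADP detection measures PFK turnover of fructose-6-phosphate (0.5 mM) with ATP (0.1 mM) at pH 8.0. Reaction runs 45 min at room temperature with 1.25 nM enzyme; inhibitors tested as titrations up to 57 uM.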
Sequence of ATP-dependent 6-phosphofructokinase (Trypanosoma brucei brucei) (O15648 whole entry, looked up): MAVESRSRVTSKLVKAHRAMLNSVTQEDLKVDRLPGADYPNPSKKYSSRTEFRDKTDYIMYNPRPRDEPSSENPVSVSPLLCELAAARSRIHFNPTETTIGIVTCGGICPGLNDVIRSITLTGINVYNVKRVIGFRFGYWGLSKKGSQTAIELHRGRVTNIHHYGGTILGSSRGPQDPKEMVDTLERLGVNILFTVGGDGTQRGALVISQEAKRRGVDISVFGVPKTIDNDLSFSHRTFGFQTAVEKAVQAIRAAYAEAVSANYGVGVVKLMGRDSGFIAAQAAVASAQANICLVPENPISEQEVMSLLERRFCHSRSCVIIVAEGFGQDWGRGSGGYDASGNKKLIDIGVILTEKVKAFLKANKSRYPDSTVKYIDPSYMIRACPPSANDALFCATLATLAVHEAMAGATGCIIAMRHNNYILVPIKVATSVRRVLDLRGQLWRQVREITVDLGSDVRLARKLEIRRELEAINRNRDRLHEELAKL

For assay [10], the target named is Thioredoxin reductase 1, cytoplasmic (Rattus norvegicus) (UniProt O89049). The experiment in a line: qHTS Assay for Substrates of Mammalian Selenoprotein Thioredoxin Reductase 1 (TrxR1) (AID 488772).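 Note: series mostly up to about 57 µM; a drop in NADPH fluorescence below the no-compound background marks a TrxR1 substrate.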 An outline of the steps: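 In this dual-purpose format, potential substrates are identified from the first fluorescence read after selenite addition, not from the 8-minute delta. Rat enzyme is preincubated with NADPH and then with compound at ~22 deg C.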

Sequence of DNA polymerase III PolC-type (Bacillus subtilis (strain 168)) (P13267 whole entry, looked up): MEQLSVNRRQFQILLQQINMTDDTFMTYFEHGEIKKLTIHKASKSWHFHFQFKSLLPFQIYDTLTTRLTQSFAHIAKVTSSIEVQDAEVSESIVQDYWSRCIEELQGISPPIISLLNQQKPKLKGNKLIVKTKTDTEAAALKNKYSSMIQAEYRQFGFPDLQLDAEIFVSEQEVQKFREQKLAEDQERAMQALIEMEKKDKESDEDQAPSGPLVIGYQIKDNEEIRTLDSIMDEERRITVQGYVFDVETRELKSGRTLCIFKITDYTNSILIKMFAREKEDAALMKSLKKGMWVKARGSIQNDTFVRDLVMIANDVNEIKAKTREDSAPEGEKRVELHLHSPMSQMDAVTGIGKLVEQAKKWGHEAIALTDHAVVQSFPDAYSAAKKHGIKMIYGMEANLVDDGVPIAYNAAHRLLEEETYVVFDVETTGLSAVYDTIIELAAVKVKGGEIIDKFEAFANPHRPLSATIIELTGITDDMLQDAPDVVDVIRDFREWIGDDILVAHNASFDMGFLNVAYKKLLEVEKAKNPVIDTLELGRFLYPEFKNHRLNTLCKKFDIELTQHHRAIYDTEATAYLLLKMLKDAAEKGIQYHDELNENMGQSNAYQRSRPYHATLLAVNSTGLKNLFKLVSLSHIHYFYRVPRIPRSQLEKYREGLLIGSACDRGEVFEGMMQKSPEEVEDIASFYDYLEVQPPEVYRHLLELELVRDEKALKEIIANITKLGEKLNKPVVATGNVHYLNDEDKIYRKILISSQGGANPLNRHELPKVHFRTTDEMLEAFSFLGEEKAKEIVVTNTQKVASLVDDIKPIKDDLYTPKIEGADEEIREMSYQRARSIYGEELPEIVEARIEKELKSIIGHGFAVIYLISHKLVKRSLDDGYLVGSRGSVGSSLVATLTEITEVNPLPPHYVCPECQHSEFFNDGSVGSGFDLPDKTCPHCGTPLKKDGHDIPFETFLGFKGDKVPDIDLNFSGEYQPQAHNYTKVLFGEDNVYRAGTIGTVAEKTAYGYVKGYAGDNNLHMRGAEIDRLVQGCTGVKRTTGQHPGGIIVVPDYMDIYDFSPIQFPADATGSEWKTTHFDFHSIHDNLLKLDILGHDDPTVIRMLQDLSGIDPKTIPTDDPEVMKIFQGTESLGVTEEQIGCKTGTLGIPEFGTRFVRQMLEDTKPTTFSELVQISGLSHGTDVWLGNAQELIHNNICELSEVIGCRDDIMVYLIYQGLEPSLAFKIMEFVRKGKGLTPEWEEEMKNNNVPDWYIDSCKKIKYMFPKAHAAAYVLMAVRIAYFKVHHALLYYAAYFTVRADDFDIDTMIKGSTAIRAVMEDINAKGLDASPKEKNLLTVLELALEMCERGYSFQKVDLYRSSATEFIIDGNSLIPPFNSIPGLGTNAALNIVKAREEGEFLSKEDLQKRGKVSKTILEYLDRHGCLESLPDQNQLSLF
Sequence of Beta-2 adrenergic receptor (Homo sapiens) (P07550 whole entry, looked up): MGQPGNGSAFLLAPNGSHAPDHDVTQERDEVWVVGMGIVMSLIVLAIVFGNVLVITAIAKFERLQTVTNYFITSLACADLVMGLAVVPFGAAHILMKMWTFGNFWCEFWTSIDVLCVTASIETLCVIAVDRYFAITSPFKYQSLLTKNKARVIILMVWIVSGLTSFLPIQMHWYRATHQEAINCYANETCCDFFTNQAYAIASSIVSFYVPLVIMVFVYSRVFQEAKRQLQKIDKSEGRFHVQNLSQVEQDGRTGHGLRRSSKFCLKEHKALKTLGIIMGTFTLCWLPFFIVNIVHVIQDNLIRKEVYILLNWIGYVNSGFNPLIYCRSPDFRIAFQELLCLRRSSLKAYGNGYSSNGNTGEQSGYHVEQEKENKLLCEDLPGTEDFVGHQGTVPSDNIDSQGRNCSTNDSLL

`O=C1NCN(c2ccccc2)C12CCN(CCCC(c1ccc(F)cc1)c1ccc(F)cc1)CC2`: the Potency in assay [1] was 3.7 µM (active); in assay [2], 9.28 µM (active).

As for `Brc1c(NC2=NCCN2)ccc2nccnc12`, the Potency in [3] was 16.8 µM (active).

For the molecule `CC(N)C(=O)OC(C)(C)Cc1ccc(Cl)cc1` (configuration not stated), the Potency result in assay [1] and in assay [2] was “inactive” in each case.

Regarding `COC(=O)C1=CCCN(C)C1`, the outcome in assay [4], in assay [5], in assay [6], in assay [7], in assay [8] and in [9] was inactive. For the same molecule, the outcome in [10] was inactive. Moreover, the Potency result in assay [1], in assay [2] and in assay [3] was “inactive” in each case.

On to `COc1ccc(C(=O)N2CCCC2=O)cc1`, for which the call in assay [4], in assay [5], in assay [6], in assay [7], in [8] and in assay [9] was inactive. Besides, the outcome in assay [10] was inactive. The Potency result in [1], in assay [2] and in [3] was “inactive” in each case.

`c1ccc2nc(N3CCNCC3)ccc2c1`: the Potency result in assay [1] and in assay [2] was “inactive” in each case.

For the molecule `C[N+](C)(C)CCCCCCCCCC[N+](C)(C)C`, the result in assay [5] was inactive.

On to `NC(=O)CN1CCCC1=O`, for which the molecule was called inactive in assay [4], in assay [5], in [6], in assay [7], in assay [8] and in assay [10]. The Potency entry in [1], in [2] and in assay [3] was “inactive” throughout.

In the case of `NC(N)=NC(=O)c1nc(Cl)c(N)nc1N`, the result in [10] was inactive.

Turning to `CCCCCCCCC(=O)NCc1ccc(O)c(OC)c1`, the Potency result in [1] and in assay [2] was “inactive” throughout.

Consider `CNC(=O)Oc1ccc2c(c1)[C@]1(C)CCN(C)[C@@H]1N2C`, for which the result in [9] was inactive.

As to `O=C(O)c1nn(Cc2ccc(Cl)cc2Cl)c2ccccc12`, the outcome in assay [4], in assay [5], in assay [6], in assay [8], in assay [9] and in assay [10] was inactive. In addition, the Potency entry in assay [1], in [2] and in [3] was “inactive” in each case.

On to `CCOC(=O)Nc1ccc(NCc2ccc(F)cc2)nc1N`, for which, in assay [6], the outcome was inactive. Besides, the Potency in assay [3] is 10.6 µM (active).
